Screens: PubChem, several laboratories
Rows were chosen to be rich in hits. Some 4% of all compounds tested hit in one or more screens of this group.
Mdm2 MdmX PPI – inhibitors of human Mdm2-MdmX association, primary screen, cell-based, luminescence, split luciferase, SaOS-2, uHTS; Protein Mdm4 (Homo sapiens) + E3 ubiquitin-protein ligase Mdm2 (Homo sapiens), …; SaOS-2 split-luciferase Mdm2/MdmX complementation; inhibition, % at 8 µM; 330,000 compounds, 3% hits; AID 485346, 2010;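 active = inhibition of at least 50% at 8 µM in the primary screen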
CSC inhib – cancer stem cell viability inhibitors, primary screen, luminescence; cancer stem cell-like cells viability; inhibition, % at 7.5 µM; 300,000 compounds, 1.1% hits; in the data active = inhibition above about 75%; tested in HMLE shEcad cells
Gli-Sufu block – Gli-Sufu pathway antagonists, primary screen, luciferase luminescence, Sufu-KO-LIGHT cells, uHTS. Sufu-KO-LIGHT fibroblasts, Gli luciferase reporter luminescence. inhibition, % at 5 µM. 340,000 compounds, 0.74% hits;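 active = inhibition above about 55%, limit read from the data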
PAX8 reporter – inhibitors of PAX8-driven TPO luciferase reporter, primary screen, RMG-I cells, single concentration | SteadyGlo, 24 h | inhibition, % at 12.6 µM | 360,000 compounds, 1.2% hits | AID 652154, 2013;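 active = mean replicate inhibition at least 60% with every replicate also reaching 60%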;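 note: luciferase light reporting Pax8 driven TPO promoter activity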
Beta cell apopt – inhibitors of cytokine-induced beta cell apoptosis, primary screen, luminescence; protection from apoptosis, % (concentration not given with the values); 300,000 compounds, 0.8% hits; INS-1E cytokine-induced death, ATP luminescence, 48 h; percent of positive-control rescue, neutral wells zero;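 active = Every replicate reaches about 75%, or at least half do and their mean reaches it too, limit read from the data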;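 note: higher means more ATP so stronger rescue from cytokine killing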
Shn3 inh set2 – reduction of Shn3 3'UTR firefly luciferase signal, primary screen, Schnurri-3 inhibitor project, cell-based, Clone20 osteoblasts, set 2; inhibition, % at 12.5 µM; Clone20 osteoblast Shn3 3'UTR firefly luciferase, 24 h; 360,000 compounds, 0.52% hits;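 active = mean inhibition of at least 75% with every replicate also reaching 75%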
A number is an active result; - = inactive; . = not tested or not shown; + = active, no number; ! = not active in a repeat.

SMILES	Mdm2 MdmX PPI	CSC inhib	Gli-Sufu block	PAX8 reporter	Beta cell apopt	Shn3 inh set2
CCOC(=O)C1CCN(C(=O)c2ccc(OCC(=O)Nc3cccc(C(F)(F)F)c3)c(OC)c2)CC1	-	.	-	-	-	89
CS(=O)(=O)c1nc(S(=O)(=O)c2ccc(Cl)cc2)c(N2CCN(CCO)CC2)s1	-	-	-	-	-	-
N#C[C@H]1[C@H](c2ccc(C#Cc3ccccc3F)cc2)[C@@H](CO)N1C(=O)C1CCOCC1	.	.	.	74.7	.	.
C[C@@H]1CN([C@@H](C)CO)C(=O)c2cc(NC(=O)Cn3cnnn3)ccc2O[C@@H]1CN(C)Cc1ccc(Oc2ccccc2)cc1	.	.	.	-	.	.
COc1cc2cnc(-c3ccccc3)c(-c3cccc(C(F)(F)F)c3)c2cc1OC	-	128	-	-	-	-
O=C(C[C@H]1CC[C@H]2[C@@H](COC[C@H](O)CN2C(=O)c2ccncc2)O1)NC1CCC1	.	.	.	-	.	.
CCc1ccc(S(=O)(=O)/N=C2/C=C(Sc3ncn[nH]3)C(=O)c3ccccc32)cc1	.	104.0	-	.	127.1	98.0
Cc1ccc2oc3ccccc3c(=O)c2c1	.	.	-	.	.	-
Cc1ccc(NC(=O)CC(=O)Nc2ccc(C)c(C)c2)cc1C	-	.	-	-	-	-
C[C@@H]1CN([C@@H](C)CO)C(=O)c2cc(NC(=O)Nc3ccc4c(c3)OCO4)ccc2O[C@@H](C)CCCCO[C@H]1CN(C)Cc1ccc(C(F)(F)F)cc1	.	.	.	60.9	.	.
COC(=O)c1[nH]c2cc(C)ccc2c1NC(=O)CN1CCCc2ccccc21	-	-	-	.	-	-
C[C@@H]1CN([C@@H](C)CO)C(=O)Cc2cc(NC(=O)Nc3ccc(F)cc3)ccc2O[C@H]1CN(C)CC1CCCCC1	.	.	.	82	.	.
C[C@@H]1CCCCO[C@H](CN(C)C(=O)c2ccncc2)[C@H](C)CN([C@@H](C)CO)C(=O)c2cc(NS(=O)(=O)c3cn(C)cn3)ccc2O1	.	.	.	-	.	.
CC(=O)Nc1sc(N/N=C/c2ccccc2)nc1-c1ccc(C)cc1	-	-	-	-	-	-
Cc1ccccc1-c1cnc2c(c1)C(=O)N([C@@H](C)CO)C[C@@H](C)[C@H](CN(C)C(=O)CC1CC1)O2	.	.	.	-	.	.
COc1ccc(NC(=O)Nc2ccc3c(c2)CC(=O)N([C@H](C)CO)C[C@@H](C)[C@H](CN(C)C(=O)Nc2ccc(F)cc2)O3)cc1	.	.	.	-	.	.
O=C(CN1C(=O)c2ccccc2C1=O)c1ccccc1	-	-	-	.	-	-
O=C(CSc1nnnn1-c1ccccc1)Nc1ncc(Cc2cc(Cl)ccc2Cl)s1	-	-	-	.	-	-
Cc1ccc(S(=O)(=O)Nc2ccc3c(c2)C(=O)N([C@H](C)CO)C[C@H](C)[C@@H](CN(C)Cc2ccccc2)OCCCC[C@@H](C)O3)cc1	.	.	.	-	.	.
Cc1ccc(-c2nnn3c2nc(Cl)c2ccccc23)cc1	.	.	-	-	.	-
Nc1nc(=S)c2ncn(C3OC(CO)C(O)C3O)c2[nH]1 (stereo not drawn)	.	90	-	-	-	-
C#CCOCCOCCOCCNc1nc(N2CCN(C(=O)CCCCCCCCCCNC(=O)[C@H](CCCCN)n3cc(CCO)nn3)CC2)nc(N2CCN(C(=O)CCCCCCCCCCNC(=O)[C@H](CCCCN)n3cc(C[C@@H](C)CC)nn3)CC2)n1	-	95	-	.	83	.
OC[C@@H]1CC[C@@H]2O[C@H](CCc3ccc(C#CCc4ccccc4)cc3)[C@H](n3cc(-c4ccccc4)nn3)C[C@@H]2O1	.	.	.	62	.	.
CSc1c(SCc2ccccc2)cnn(-c2ccccc2)c1=O	-	79.1	-	-	-	-
CN(C)CCCNS(=O)(=O)c1ccc(NC2CCCCCC2)c([N+](=O)[O-])c1	-	-	-	-	84.8	-
SMILES	Mdm2 MdmX PPI	CSC inhib	Gli-Sufu block	PAX8 reporter	Beta cell apopt	Shn3 inh set2
O=S(=O)(Nc1ccc(N=Nc2ccc(O)c3ccccc23)cc1)c1ccccc1	-	79.2	-	-	-	-
CC(=O)Nc1ccc(S(=O)(=O)Nc2ccc(Cl)cn2)cc1	-	-	-	-	-	-
CC(=O)Nc1ccc(N/C(N)=N/c2nc(C)cc(C)n2)cc1	-	-	-	-	.	-
NS(=O)(=O)c1ccc(N/N=C2/CCCCC2C2CCCCC2)c([N+](=O)[O-])c1 (stereo not drawn)	-	+	-	-	76	-
C[C@@H]1CCCCO[C@@H](CN(C)Cc2ccc(Cl)c(Cl)c2)[C@H](C)CN([C@@H](C)CO)C(=O)c2cc(NS(=O)(=O)c3cccs3)ccc2O1	.	.	.	71	.	.
NC(=O)c1sc2nc3c(c(-c4cccnc4)c2c1N)CCC3	-	-	-	.	-	-
COc1cc(N=c2ssnc2Cl)c(OC)cc1Cl	-	-	-	-	-	94.9!
O=C(N/N=C/c1ccco1)C1CC1c1ccccc1 (stereo not drawn)	-	-	-	-	-	-
CCOc1ccccc1CNc1nnnn1C	-	-	.	-	-	-
Cc1ccc2c(c1)N(C)/C(=C/c1cccc[n+]1CCO)S2	-	-	-	-	98	-
CCN1CCN(S(=O)(=O)c2c[nH]c(C(=O)OC)c2)CC1	-	-	-	-	-	-
O=C(C[C@@H]1C[C@H]2c3cc(NC(=O)c4cccnc4)ccc3O[C@H]2[C@@H](CO)O1)NCCN1CCCCC1	.	.	.	-	.	.
Cc1cc(NC(=O)c2ccc(F)cc2)n(-c2ccccn2)n1	-	.	-	-	-	-
CCOC(=O)C(=Cc1ccc(-n2ccnc2)cc1)C(=O)OCC	-	86	-	-	-	-
NC(=O)CC(NC(=O)Cc1ccc(Br)cc1)c1ccc(NC2CCN(Cc3ccccc3)CC2)c([N+](=O)[O-])c1 (stereo not drawn)	-	-	-	-	-	-
C[C@@H]1CN([C@H](C)CO)C(=O)c2cc(NS(=O)(=O)c3cccs3)ccc2O[C@@H](C)CCCCO[C@@H]1CN(C)Cc1ccc(Cl)c(Cl)c1	.	.	.	80	.	.
Cc1ccc(S(=O)(=O)N2CCC(C(=O)Nc3ccc(C(C)C)cc3)CC2)cc1	-	75.4	-	-	-	-
O=C(O)C[C@@H]1CC[C@H](NC(=O)Nc2cc(F)ccc2F)[C@@H](CO)O1	.	.	.	-	.	.
C[C@@H]1CN([C@@H](C)CO)C(=O)c2cc(NC(=O)Nc3ccc(C(F)(F)F)cc3)ccc2O[C@@H](C)CCCCO[C@H]1CN(C)Cc1ccncc1	.	.	.	86	.	.
COc1ccc(N2C(=O)C3C4c5ccccc5C(C=Nc5ccc(C)cc5C)(c5ccccc54)C3C2=O)cc1 (stereo not drawn)	-	-	-	65.0	-	-
